Test results from PubChem BioAssay AID588334 (Broad Institute, 2011).
Out of some 300,000 compounds screened, about 2,300 (0.77%) were called active.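 Rule for the calls: active = mean activation of at least 80% with every replicate also reaching 80%; inconclusive = mean reaches 80% but some replicate falls short; inactive = the rest.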 For the sample, actives were picked, then their nearest neighbours and some compounds at random.

Assay: MITF-driven TRPM1 luciferase induction in melanoma cells – cell-based, SK-MEL-5, single point, primary screen (AID 588334);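 note: 0% = neutral control wells and 100% = parthenolide positive control wells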
Settings: SK-MEL-5 TRPM1-promoter luciferase, 24 h; at 12.5 µM; active compounds read high; % of positive control, neutral wells = 0

activation, active:
O=C(Nc1ccc(N2CCCC2=O)cc1)c1cncc(Br)c1 114%, S=C(c1ccc(-c2ccccc2)o1)N1CCCCC1 99.8%, COC(=O)C1C(=O)c2c([nH]c(C(=O)OCCSC)c2C)CC1C (stereo not given) 92.2%, Cc1nc(NC(=O)c2ccc3c(c2)OCCO3)ccc1Br 122%, COC(=O)c1ccc(NCC(=O)c2ccccc2)cc1 146%, Cc1ccc(C(=O)NNC(=O)c2ccc3c(c2)OCCO3)cc1 109%, Cc1ccoc1C(=O)Nc1cccc(Oc2ccccc2)c1 87%, Cc1nn(-c2ccc([N+](=O)[O-])cc2)c(N)c1-c1ccccc1 97.5%, COC(=O)c1ccc(Nc2ncnc3sccc23)cc1 93.3%, CCOc1ccc(C(=O)Nc2cccc(SC)c2)cc1 84.3%, CCN(CC)c1ccc(C(=O)OCC(=O)c2ccco2)cc1 83.2%, Cc1ccc(NN=C2C(=O)OC(C)(C)OC2=O)c(C)c1 120%

activation, inactive:
COc1cc(C2CC(=O)Oc3cc(OC)c(OC)c(OC)c32)cc(OC)c1OC (stereo not given) 1.92%, Cc1nn(-c2ccccc2)c2c1C(c1cccc([N+](=O)[O-])c1)N(c1ccccc1)C(=O)N2 (stereo not given) -8.33%, Cc1cccc(NC(=O)Nc2ccc(OCc3ccccc3)cc2)n1 -1.41%, Cc1ccc(C(=O)c2c(NC(=O)c3ccccc3)sc(C)c2C)cc1 24.2%, Cc1c(NC(=O)c2cc(-c3ccc(Br)cc3)on2)c(=O)n(-c2ccccc2)n1C 6.12%, O=C(Nc1cccc(S(=O)(=O)N2CCCCC2)c1)c1cncc(Br)c1 -5.18%, O=C(COC(=O)c1ccc2c(c1)OCCO2)NCc1ccccc1Cl 4.3%, O=C(CC(=O)c1cccnc1)c1ccccc1 48%, CC(=O)N1CCc2ccc(N)cc21 -5.2%, COc1ccc(NC(=O)/C(N=Nc2cccc(S(=O)(=O)Nc3ccc(SC(F)F)cc3)c2)=C(\C)O)cc1 -7.51%, COc1ccc(-c2csc(-c3cccs3)n2)cc1OC 56.3%, O=C(CCc1ccccc1)Nc1cccc(-c2nnc(-c3ccco3)o2)c1 10.8%, Cc1ccccc1CC1(CO)CCCN(C(=O)c2cc(-c3ccccc3)no2)C1 (stereo not given) 6.1%, CCCNC(=O)c1c(Cl)cnn1-c1ccc(C)cc1 69.7%, CC(C)=CCc1ccc(O)c(=O)cc1C(C)C -70.3%, O=C(NN=Cc1ccccc1)c1ccccc1 55%, CC(=O)Nc1ccc(NC(=O)COC(=O)C2CCC(C(C)(C)C)CC2)cc1 (stereo not given) -0.038%, N#CC(Cc1cc2ccccc2n1S(=O)(=O)c1ccccc1)OCc1ccccc1 (stereo not given) -2.16%, Cc1cccc(C)c1NC(=O)CNC(=O)c1ccc2c(c1)OCCO2 4.28%, c1ccc(CCc2nc(-c3ccncc3)no2)cc1 57.8%, CN(C)c1cc[n+](Cc2ccccc2)cc1 -11.3%, COc1ccc([C@H]2CC(=O)C=C(/C=C/c3ccc(Cl)cc3)C2)cc1 55.4%, Cc1ccc(C(=O)Nc2ccccc2-c2ccccc2)cc1S(=O)(=O)Nc1ccccc1 3.07%, COc1cccc(/C=N\Nc2nncc(-c3ccccc3)n2)c1 27.3%, Cn1cc(C2OC(=O)c3ccccc32)c2ccccc21 (stereo not given) -10.6%, COc1ccc(-c2ccc3c(c2)[C@@H]2C[C@H](N(C)S(=O)(=O)c4ccccc4)[C@H]([C@H](C)O)C(=O)N2CC3)cc1 -7.92%, O=C(NCCc1ccccc1)c1cccc(NC(=O)c2ccccc2)c1 20.5%, COc1cc(OC)cc(-c2sc3ccc(OC)cc3c2-c2ccc3cc[nH]c3c2)c1 7.42%, O=c1c2ccccc2c(-c2ccc(F)cc2)nn1-c1ccc(C(F)(F)F)cc1 -11.9%, CN(C(=O)c1cccc(NC(=O)Cc2ccc(NC(=O)C3CCCN(C(=O)C4CC4)C3)cc2)c1)C1CC1 (stereo not given) -7.94%, COc1ccc(Nc2ncnc3sc(C)cc23)cc1 68.5%, COc1ccccc1-c1sc2ccccc2c1C#CC1(O)CCCCC1 5.32%, CCCCNC1(C#N)CCN(Cc2ccccc2)CC1 0.419%, CCCCOc1ccc(-c2nnc(-c3ccco3)o2)cc1 30.3%, O=C(Nc1cccc(S(=O)(=O)N2CCOCC2)c1)C12CC3CC(CC(C3)C1)C2 12.4%, COC[C@@H]1NS(=O)(=O)c2ccc(Br)cc2O[C@H]1c1ccccc1 7.36%, Cc1cnc(C(=O)OCC(=O)N2CCc3ccccc32)cn1 -0.372%, CSCCC(NS(=O)(=O)c1ccc(C)cc1)C(=O)N(C)CC(=O)Nc1ccccc1Br (stereo not given) -13.8%, O=C(NNc1ncnc2c1cnn2-c1ccccc1)c1ccco1 2.51%, O=C(NNC(=S)NC1CCCCC1)c1ccccc1Cl 9.14%, COc1ccc(-c2cc3ncccc3cn2)cc1 72%, COc1ccccc1C(=O)Nc1ccc(C)c(S(=O)(=O)N2CCCCC2)c1 -6.44%, O=C1C[C@@H]2c3c(cccc3CN1Cc1ccccc1)C[C@@H](O)[C@H]2O 8.46%, CS(=O)(=O)N1CCN(C(=O)Cc2ccccc2)CC1 -6.87%, Cc1ccc(NC(=O)c2oc(=O)c3ccccc3c2-c2ccccc2)c(C)c1 -8.24%, Cc1ccc2cc(/C=N/NC(=O)[C@@H]3CCCN3)c(Cl)nc2c1 19.1%, O=C(Nc1ccccc1)c1ccc2c(c1)OCCCO2 24.5%, COc1ccccc1OCCCC(=O)Nc1ccc2c(c1)OCCO2 24.7%
